PubChem BioAssay (NCATS)
Values without a mark were called inactive. Inconclusive results are not listed. Where a call stands in place of a potency, no number is given. Calls of active or inactive are those of the source. Unless noted, calls come from the whole dose curve; as a rule, active = well fitted curve in the direction sought with a large enough effect; inconclusive = small, poorly fitted or top-dose-only effect, or another doubt; inactive = no such curve, though single readings can be large; an effect the other way counts as inactive or inconclusive.

Assays:
[1] = Inducers of the Endoplasmic Reticulum Stress Response (ERSR) in human glioma: Validation (AID 504836)
How it was run: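 ERSR induction read as luciferase luminescence (Bright-Glo, 10 min at room temperature) in stably transfected human U87-MG glioma cells exposed to compounds for 16 h, using GRP78 as sensor.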

[2] = molecular target: Ubiquitin carboxyl-terminal hydrolase 1 (Homo sapiens) (UniProt O94782); assay: Inhibitors of USP1/UAF1: Pilot qHTS (AID 504865); note: nearly all actives have a fitted effect of over 35% in size; note: potency is the fitted concentration of half-maximal effect
Ubiquitin carboxyl-terminal hydrolase 1 (Homo sapiens), sequence (O94782 whole entry, looked up): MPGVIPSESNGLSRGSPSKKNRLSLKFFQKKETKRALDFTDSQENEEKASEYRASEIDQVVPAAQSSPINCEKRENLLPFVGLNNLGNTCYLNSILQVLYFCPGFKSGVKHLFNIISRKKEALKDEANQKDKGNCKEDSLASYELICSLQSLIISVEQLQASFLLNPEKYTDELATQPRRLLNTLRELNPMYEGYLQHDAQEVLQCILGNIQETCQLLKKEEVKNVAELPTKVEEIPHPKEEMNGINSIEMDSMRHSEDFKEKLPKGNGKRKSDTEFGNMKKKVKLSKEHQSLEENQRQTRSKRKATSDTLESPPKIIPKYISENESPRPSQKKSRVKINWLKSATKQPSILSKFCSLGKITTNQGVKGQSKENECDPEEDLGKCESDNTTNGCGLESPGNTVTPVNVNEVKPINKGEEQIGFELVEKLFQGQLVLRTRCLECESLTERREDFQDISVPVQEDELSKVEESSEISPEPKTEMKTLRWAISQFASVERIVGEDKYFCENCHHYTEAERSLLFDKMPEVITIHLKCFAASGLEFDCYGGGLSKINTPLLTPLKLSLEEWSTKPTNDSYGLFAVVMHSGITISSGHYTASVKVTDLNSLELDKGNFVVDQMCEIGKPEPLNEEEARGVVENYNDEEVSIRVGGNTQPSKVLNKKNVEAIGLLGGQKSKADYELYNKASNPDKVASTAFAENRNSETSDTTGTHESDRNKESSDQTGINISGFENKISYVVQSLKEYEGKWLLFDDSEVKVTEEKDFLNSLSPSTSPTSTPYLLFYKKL
How it was run: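 Kinetic fluorescence assay: 1nM USP1/UAF1, 15 min compound preincubation, then 150nM Ub-Rho; 480/540 nm.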

[3] = molecular target: Bile acid receptor (Homo sapiens) (UniProt Q96RI1); assay: qHTS assay for small molecule agonists of farnesoid X receptor signaling (AID 588527; calls by dose curve; note: series mostly up to about 77 µM); details: HEK293T FXR-UAS-bla, beta-lactamase ratio, 16 h; hits give high values
Bile acid receptor (Homo sapiens), sequence (Q96RI1 whole entry, looked up): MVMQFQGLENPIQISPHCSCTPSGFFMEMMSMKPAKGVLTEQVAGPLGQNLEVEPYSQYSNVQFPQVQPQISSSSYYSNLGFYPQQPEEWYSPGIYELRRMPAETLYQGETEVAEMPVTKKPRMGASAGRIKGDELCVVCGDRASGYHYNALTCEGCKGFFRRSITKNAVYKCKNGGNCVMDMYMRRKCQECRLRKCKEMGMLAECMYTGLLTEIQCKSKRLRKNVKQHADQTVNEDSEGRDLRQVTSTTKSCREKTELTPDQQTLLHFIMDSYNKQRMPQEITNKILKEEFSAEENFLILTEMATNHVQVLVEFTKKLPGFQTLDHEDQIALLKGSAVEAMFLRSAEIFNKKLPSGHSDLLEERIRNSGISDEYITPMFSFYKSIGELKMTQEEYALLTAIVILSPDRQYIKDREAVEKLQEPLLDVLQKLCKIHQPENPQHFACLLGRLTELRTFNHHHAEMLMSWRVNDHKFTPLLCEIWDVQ
How it was run: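 FXR-UAS-bla HEK293T cells (10% dialyzed FBS) preincubated 5-7 h at 37 C, then compounds at up to 92 uM for 16 h at 37 C. CCF4 beta-lactamase read-out after 2 h RT. Normalized to chenodeoxycholic acid (100 uM) and DMSO; Hill fit gave EC50 and efficacy.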

## CCN(CC)CCOC(=O)C1(C2CCCCC2)CCCCC1
[1]
  outcome: inactive

## CNC1(C)C2CCC(C2)C1(C)C (stereo not drawn)
[1]
  outcome: inactive

## CC(CN1c2ccccc2Sc2ccccc21)N(C)C (stereo not drawn)
[1]
  outcome: inactive

## Cc1cnc(C(=O)NCCc2ccc(S(=O)(=O)NC(=O)NC3CCCCC3)cc2)cn1
[1]
  outcome: inactive

## CN1CCC(=C2c3ccccc3C=Cc3ccccc32)CC1
[1]
  outcome: inactive

## OCCN1CCN(CCCN2c3ccccc3Sc3ccc(C(F)(F)F)cc32)CC1
[1]
  outcome: inactive
[2]
  Potency: 56.2 µM (active)

## O=C(c1ccccc1)c1ccc2n1CCC2C(=O)O (stereo not drawn)
[1]
  outcome: inactive

## CC1=NS(=O)(=O)c2cc(Cl)ccc2N1
[1]
  outcome: inactive

## N=c1nc(N2CCCCC2)cc(N)n1O
[1]
  outcome: inactive

## CCC1C(=O)OCC1Cc1cncn1C (stereo not drawn)
[1]
  outcome: inactive
[2]
  Potency: inactive

## CN(C)CCCN1c2ccccc2Sc2ccc(Cl)cc21
[1]
  outcome: inactive

## CCOC(=O)c1ncn2c1CN(C)C(=O)c1cc(F)ccc1-2
[1]
  outcome: inactive

## COc1cc(Cc2cnc(N)nc2N)cc(OC)c1OC
[1]
  outcome: inactive

## CN1CCN(CCCN2c3ccccc3Sc3ccc(Cl)cc32)CC1
[1]
  outcome: inactive

## Cc1ccccc1N1C(=O)c2cc(S(N)(=O)=O)c(Cl)cc2NC1C (stereo not drawn)
[1]
  outcome: inactive

## Cc1cn[nH]c1
[1]
  outcome: inactive

## C[C@H]1c2cccc(O)c2C(O)=C2C(=O)[C@]3(O)C(O)=C(C(N)=O)C(=O)[C@@H](N(C)C)[C@@H]3[C@@H](O)[C@@H]21
[1]
  outcome: inactive

## Clc1ccc2c(c1)C(N1CCNCC1)=Nc1ccccc1O2
[1]
  outcome: inactive

## CNCCCC1c2ccccc2C=Cc2ccccc21
[1]
  outcome: inactive

## CCN(CC)C(=S)SSC(=S)N(CC)CC
[1]
  outcome: inactive

## CSc1ccc2c(c1)N(CCC1CCCCN1C)c1ccccc1S2 (stereo not drawn)
[1]
  outcome: inactive

## NC(=O)OCC(COC(N)=O)c1ccccc1
[1]
  outcome: inactive

## OCCN1CCN(CCCN2c3ccccc3Sc3ccc(Cl)cc32)CC1
[1]
  outcome: inactive

## Nc1nnc(-c2cccc(Cl)c2Cl)c(N)n1
[1]
  outcome: inactive

## O=C(C1CCCCC1)N1CC(=O)N2CCc3ccccc3C2C1 (stereo not drawn)
[1]
  outcome: inactive

## CN(C)[C@@H]1C(=O)C(C(N)=O)=C(O)[C@@]2(O)C(=O)C3=C(O)c4c(O)ccc(Cl)c4[C@@H](O)[C@H]3C[C@@H]12
[1]
  outcome: inactive

## CC(=O)Nc1nnc(S(N)(=O)=O)s1
[1]
  outcome: inactive

## CN(C)CC/C=C1\c2ccccc2COc2ccccc21
[1]
  outcome: inactive

## CCN(CC)CCNC(=O)c1cc(Cl)c(N)cc1OC
[1]
  outcome: inactive

## CC(=O)N[C@@H](CS)C(=O)O
[1]
  outcome: inactive

## CN[C@H]1CC[C@@H](c2ccc(Cl)c(Cl)c2)c2ccccc21
[1]
  outcome: inactive

## C=C1CC[C@@]2(O)[C@H]3Cc4ccc(O)c5c4[C@@]2(CCN3CC2CC2)[C@H]1O5
[2]
  Potency: inactive

## O=[N+]([O-])c1cc([As](=O)(O)O)ccc1O
[2]
  Potency: inactive

## O=C(CCCN1CCC(O)(c2ccc(Cl)cc2)CC1)c1ccc(F)cc1
[1]
  outcome: inactive
[3]
  activation: -8.42%

## CC1OC(C)OC(C)O1 (stereo not drawn)
[2]
  Potency: inactive
